# PubChem BioAssay (NCI)
# About 83,000 compounds went through this panel and 20% of them were active in at least one assay; those are over-represented in the sample as a whole.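 Cells were grown in 96-well plates and exposed to the test compound at a single concentration for 48 hours; results are reported as percent growth, with values below 10 considered active.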 Active and inactive are the calls of the source.
# System: SNB-75 CNS
# Experiment: NCI-60 one-dose screen, 48 h (100 = growth as untreated, 0 = no growth, -100 = all killed)
# Conditions: 10 µM unless noted
row,Structure (SMILES),growth
1,CN(C)Cc1ccccn1,95.7% (inactive)
2,CCNCC(C)(C)O,79.4% (inactive)
3,CCOS(=O)(=O)c1ccc([N+](=O)[O-])cc1,87% (inactive)
4,CCCCCCCCCCCCSC1=C(Cl)C(=O)C(OC)=C(OC)C1=O,44.9% (inactive)
5,CN(C(=S)S(=O)(=O)C12CC3CC(CC(C3)C1)C2)c1ccccc1,98.9% (inactive)
6,N#Cc1ccc2nc[nH]c2c1,95.5% (inactive)
7,CCCCCC#CC(=O)O,99.7% (inactive)
8,CC(=O)C1C(=O)C(=O)N(c2ccc(Cl)c(Cl)c2)C1=O (centres undefined),78.3% (inactive)
9,CC(C)OCC(CCl)OC(=O)Nc1ccccc1 (centres undefined),92.2% (inactive)
10,COc1ccc(C(=O)/C(=N/Nc2ccccc2)c2ccc(OC)cc2)cc1,97.1% (inactive)
11,Cc1cc(Nc2ccc3c(c2)OCO3)c2cc3c(cc2n1)OCO3,25.6% (inactive)
12,NC(=O)N1CCOCC1,66% (inactive)
13,CC(=O)Nc1ccc(O)c(C)c1,95.4% (inactive)
14,COc1cccc2c1Cc1ccccc1-2,110% (inactive)
15,C=COC(=O)CCOCC(CC)CCCC (centres undefined),97.2% (inactive)
16,N#C/C(=C\c1ccc(C#N)cc1)C(=O)c1ccccc1,77.8% (inactive)
17,Cc1cccc(C)c1NC(=S)/N=C\c1c(O)[nH]c(=O)[nH]c1=O,85.1% (inactive)
18,COc1ccc(C(=O)C(=O)c2ccccc2)cc1,104% (inactive)
19,O=C1CSc2ccccc2N1,76.2% (inactive)

row,Structure (SMILES),growth
1,Cc1c(Cl)cccc1NC(=S)NC(=O)c1ccccc1,90.5% (inactive)
2,CC(c1ccccc1)N(C)C (centres undefined),59.5% (inactive)
3,CCOC(=O)/C(O)=C(\C=N\C(=S)Nc1ccc(Cl)c(Cl)c1)C(=O)OCC,82% (inactive)
4,CCC(=O)C1C(=O)c2ccccc2C1=O,83.1% (inactive)
5,CCCCCCCCCc1ccc(OC(C)=O)cc1,99.4% (inactive)
6,Nc1ncnc(Nc2ccc(C(F)(F)F)cc2)n1,87.5% (inactive)
7,CCOP(=O)(OCC)/C(=C\N1C(=O)CC(=O)NC1=S)C(=O)OC,90.2% (inactive)
8,C=CCOc1ccc(Cl)cc1Cl,90.3% (inactive)
9,NNC(=O)N/N=C1\C(=O)N(c2nccs2)C(=O)C(=O)C1c1nc2ccccc2s1 (centres undefined),81.8% (inactive)
10,Cc1cc(Cl)cc(Cc2cc(Cl)cc(C)c2O)c1O,19.3% (inactive)
11,C=CCN1CCCC1=O,70.2% (inactive)
12,COc1cc(C(=O)O)c(O)c(C(C)(C)C)c1,96.8% (inactive)
13,CC(=O)OCC1OC(n2cnc3c(=S)nc(N)[nH]c32)C(OC(C)=O)C1OC(C)=O (centres undefined),56% (inactive)
14,CCC(=O)Oc1ccc2ccccc2c1,82.4% (inactive)
15,CCOC(=O)C(=O)CC(=O)c1ccccc1,91.7% (inactive)
16,Cc1ccc(NCN2C(=O)c3ccccc3C2=O)c(C)n1,116% (inactive)
17,CC(C)c1ncc([N+](=O)[O-])n1C,116% (inactive)
18,O=C(O)c1c[nH]c2ccccc2c1=O,89.9% (inactive)

# System: SNB-19 CNS
# Experiment: as above
# Conditions: 10 µM unless noted
row,Structure (SMILES),growth
1,CN(C)Cc1ccccn1,103% (inactive)
2,CCNCC(C)(C)O,102% (inactive)
3,CCOS(=O)(=O)c1ccc([N+](=O)[O-])cc1,101% (inactive)
4,CCCCCCCCCCCCSC1=C(Cl)C(=O)C(OC)=C(OC)C1=O,71.8% (inactive)
5,CN(C(=S)S(=O)(=O)C12CC3CC(CC(C3)C1)C2)c1ccccc1,102% (inactive)
6,N#Cc1ccc2nc[nH]c2c1,111% (inactive)
7,CCCCCC#CC(=O)O,108% (inactive)
8,CC(=O)C1C(=O)C(=O)N(c2ccc(Cl)c(Cl)c2)C1=O (centres undefined),107% (inactive)
9,CC(C)OCC(CCl)OC(=O)Nc1ccccc1 (centres undefined),105% (inactive)
10,COc1ccc(C(=O)/C(=N/Nc2ccccc2)c2ccc(OC)cc2)cc1,100% (inactive)
11,Cc1cc(Nc2ccc3c(c2)OCO3)c2cc3c(cc2n1)OCO3,0.716% (active)
12,NC(=O)N1CCOCC1,101% (inactive)
13,CC(=O)Nc1ccc(O)c(C)c1,104% (inactive)
14,COc1cccc2c1Cc1ccccc1-2,94.4% (inactive)
15,C=COC(=O)CCOCC(CC)CCCC (centres undefined),104% (inactive)
16,N#C/C(=C\c1ccc(C#N)cc1)C(=O)c1ccccc1,93.4% (inactive)
17,Cc1cccc(C)c1NC(=S)/N=C\c1c(O)[nH]c(=O)[nH]c1=O,103% (inactive)
18,COc1ccc(C(=O)C(=O)c2ccccc2)cc1,100% (inactive)
19,O=C1CSc2ccccc2N1,96.3% (inactive)

row,Structure (SMILES),growth
1,Cc1c(Cl)cccc1NC(=S)NC(=O)c1ccccc1,107% (inactive)
2,CC(c1ccccc1)N(C)C (centres undefined),100% (inactive)
3,CCOC(=O)/C(O)=C(\C=N\C(=S)Nc1ccc(Cl)c(Cl)c1)C(=O)OCC,104% (inactive)
4,CCC(=O)C1C(=O)c2ccccc2C1=O,109% (inactive)
5,CCCCCCCCCc1ccc(OC(C)=O)cc1,103% (inactive)
6,Nc1ncnc(Nc2ccc(C(F)(F)F)cc2)n1,98.8% (inactive)
7,CCOP(=O)(OCC)/C(=C\N1C(=O)CC(=O)NC1=S)C(=O)OC,98.6% (inactive)
8,C=CCOc1ccc(Cl)cc1Cl,114% (inactive)
9,NNC(=O)N/N=C1\C(=O)N(c2nccs2)C(=O)C(=O)C1c1nc2ccccc2s1 (centres undefined),101% (inactive)
10,Cc1cc(Cl)cc(Cc2cc(Cl)cc(C)c2O)c1O,17.3% (inactive)
11,C=CCN1CCCC1=O,93.1% (inactive)
12,COc1cc(C(=O)O)c(O)c(C(C)(C)C)c1,98.9% (inactive)
13,CC(=O)OCC1OC(n2cnc3c(=S)nc(N)[nH]c32)C(OC(C)=O)C1OC(C)=O (centres undefined),99.9% (inactive)
14,CCC(=O)Oc1ccc2ccccc2c1,97.9% (inactive)
15,CCOC(=O)C(=O)CC(=O)c1ccccc1,100% (inactive)
16,Cc1ccc(NCN2C(=O)c3ccccc3C2=O)c(C)n1,113% (inactive)
17,CC(C)c1ncc([N+](=O)[O-])n1C,111% (inactive)
18,O=C(O)c1c[nH]c2ccccc2c1=O,101% (inactive)
